NALP1 inh = NALP1 inhibition | AID 2071 | inhibition, % at 10 µM | 280,000 tested, 0.61% active | S. cerevisiae NALP1/ASC/caspase-1 growth, X-gal OD620, 72 h; in the data active = inhibition mostly above about 24%, no sharp cut-off; inactive = mostly below about 32%
Fh CTSL1 inh = counter-screen for PFM18AAP inhibitors: inhibitors of F. hepatica cathepsin L1; inhibition, % at 5.96 µM; 300,000 tested, 0.49% active; recombinant F. hepatica cathepsin L1, Z-Leu-Arg-MCA fluorescence;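 active = inhibition above the mean of all tested compounds plus 3 SD, set per screening campaign, cut at about 17% in these data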;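 also: 0% = plate median of test compound wells and 100% = 1 µM Z-Phe-Ala-diazomethylketone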
HGIII-sPLA2 inh = Blocks human group III sPLA2 activity. Q9NZ20. QFRET BODIPY PC-A2 liposome hydrolysis, fluorescence. inhibition, % at 12.2 µM. 370,000 tested, 0.56% active. AID 743126;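 active = inhibition above mean plus 3 SD of compounds lying within the high and low control bounds, cut at about 19% in these data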;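 also: 0% = median of test compound wells and 100% = no enzyme DMSO wells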
Target sequence (Q9NZ20 whole entry, looked up): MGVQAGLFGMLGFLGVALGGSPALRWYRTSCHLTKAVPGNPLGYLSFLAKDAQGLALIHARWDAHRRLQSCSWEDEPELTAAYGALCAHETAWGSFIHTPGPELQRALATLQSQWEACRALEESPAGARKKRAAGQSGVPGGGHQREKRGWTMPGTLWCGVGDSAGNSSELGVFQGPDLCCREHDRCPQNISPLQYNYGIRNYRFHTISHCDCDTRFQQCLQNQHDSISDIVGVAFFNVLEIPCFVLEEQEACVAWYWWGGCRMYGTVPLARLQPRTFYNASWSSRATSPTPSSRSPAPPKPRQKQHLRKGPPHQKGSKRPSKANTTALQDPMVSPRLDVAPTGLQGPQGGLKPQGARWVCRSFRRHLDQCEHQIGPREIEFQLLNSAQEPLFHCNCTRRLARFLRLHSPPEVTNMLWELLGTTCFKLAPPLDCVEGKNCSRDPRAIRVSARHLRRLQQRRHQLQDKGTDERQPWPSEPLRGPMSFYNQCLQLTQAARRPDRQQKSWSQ
A3G deaminase = inhibitors of human APOBEC3G DNA deaminase | 330,000 tested, 0.28% active | recombinant A3G, ssDNA deamination FAM/TAMRA fluorescence | inhibition, % at 20 µM;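 active = inhibition of at least 40% at 20 µM, with no more than 30% in the related APOBEC3A deaminase screen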;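 also: plate controls were DMSO wells with A3G for no effect and wells lacking A3G enzyme for full effect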
APOBEC3A inh = blocks human APOBEC3A ssDNA deamination | recombinant A3A, FAM/TAMRA ssDNA deamination fluorescence | AID 493011 | P31941 | 330,000 tested, 0.41% active | inhibition, % at 20 µM;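 active = at least 40% inhibition at 20 µM here, with at most 30% in a related deaminase screen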;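 also: plate controls were A3A with DMSO for no effect and wells lacking A3A enzyme for full effect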
hGIII sPLA2 conf = human GIII-sPLA2 inhibition, confirmation; shares compounds with HGIII-sPLA2 inh; AID 743280; 2,000 tested, 34% active; recombinant hGIII-sPLA2, BODIPY PC-A2 QFRET fluorescence; inhibition, % at 12.2 µM;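 active = mean inhibition across triplicates above the hit cutoff set in the earlier primary screen, cut at about 19% in these data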;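 also: 0% = enzyme with DMSO and 100% = DMSO wells lacking enzyme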
535nm interf = counter-screen for HGIII-sPLA2 inhibitors: 535nm fluorescence interference; 2,000 tested, 8.5% active; inhibition, % at 12.2 µM; BODIPY FL product fluorescence interference, QFRET; AID 743282; shares compounds with HGIII-sPLA2 inh;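 active = average inhibition above the solvent-only control mean plus 3 SD, cut at about 6% in these data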;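 also: 0% = DMSO with substrate plus product and 100% = DMSO with substrate alone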
535nm interf DR = counter-screen for HGIII-sPLA2 inhibitors: 535nm fluorescence interference, dose response. shares compounds with HGIII-sPLA2 inh. BODIPY FL product fluorescence interference, cell-free. IC50, µM. 240 tested, under 10 active;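 active = IC50 at or below 10 µM; inactive = IC50 above 10 µM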
Active calls of the source: *; nt = no result shown. Rows were chosen to be rich in hits. Some 2% of all compounds tested hit in one or more screens of this group.

SMILES	NALP1 inh	Fh CTSL1 inh	HGIII-sPLA2 inh	A3G deaminase	APOBEC3A inh	hGIII sPLA2 conf	535nm interf	others
COc1cccc(-c2csc(N3CCN(C(=S)Nc4ccccc4)CC3)n2)c1	8	1	19*	-7	-1	11	-4
Cc1ccccc1C(=O)NNC(=S)NC(=O)c1ccccc1	13	0	17	2	6	nt	nt
O=C(NCc1ccco1)c1cnn2c(C(F)F)cc(-c3ccccc3)nc12	15	7	6	-4	0	nt	nt
CCOC(=O)[C@@]12CCCC=C1N(CCc1ccc(Cl)cc1)C(=O)[C@H]2CC(=O)N1CCCCC1	nt	nt	-3	nt	nt	nt	nt
CCOc1ccc(-n2c(SCC(=O)Nc3ccc(S(=O)(=O)Nc4cc(C)nc(C)n4)cc3)nnc2-c2ccc(C)cc2)cc1	nt	nt	-63	nt	nt	nt	nt
CCCNC(=O)C[C@H]1CC[C@H]2[C@@H](COc3ccc(NC(=O)c4cncs4)cc3C(=O)N2C)O1	nt	nt	-10	nt	nt	nt	nt
CCCNC(=O)c1ccc2c(=O)c(O)c(-c3cccc(Br)c3)[nH]c2c1	nt	3	20*	-9	23	10	-3
NCCOc1ccc(C23CC4CC(CC(C4)C2)C3)cc1	0	1	31*	-5	-1	14	-29
CCCCNC(=S)N(CCN(CC)CC)Cc1cc2cc3c(cc2[nH]c1=O)OCO3	-4	1	16	-10	-2	nt	nt
Nc1ccc2c(c1)C(=O)c1cc(Cl)c(Cl)cc1-2	nt	nt	31*	nt	nt	35*	14*
C[C@H]1[C@@H](OC(=O)Nc2cc(Cl)ccc2Cl)CC[C@@]23CCCN2C(=O)CCC[C@@H]13	nt	nt	4	nt	nt	nt	nt
COCCOC(=O)N(C)C[C@@H]1OCCCC[C@H](C)Oc2ccc(NC(=O)Nc3ccccc3)cc2C(=O)N([C@@H](C)CO)C[C@H]1C	nt	nt	-15	nt	nt	nt	nt
Cc1ccc(CNC(=O)C2CCCN(c3nc4ccccc4o3)C2)cc1 (centres undefined)	30	-2	19*	-4	-1	4	-6
COc1cccc(Nc2nc(C(N)CO)cs2)n1 (centres undefined)	nt	nt	21*	nt	nt	12	-6
O=C(OC1CCCCC1)c1cc2ccccc2oc1=O	-5	-3	-5	-6	-2	nt	nt
OC1c2cc(Br)ccc2N=C2CCCCCN21 (centres undefined)	nt	nt	20*	nt	nt	-3	-7
O=C(CCl)NNC(=O)c1c(O)c2ccccc2[nH]c1=O	3	-3	23*	4	4	4	-4
O=C(Nc1ccc(N2CCCC2)cc1)c1cccc(Cl)c1	13	1	24*	-9	-1	25*	-1
CCCCOCCCNC(=O)C[C@H]1C(=O)N(CCCOC)C2=CCCCC[C@]21C(=O)OC	nt	nt	-3	nt	nt	nt	nt
O=C1S/C(=C\c2ccc(N3CCOCC3)o2)C(=O)N1Cc1c(F)cccc1Cl	0	1	-7	-12	-13	nt	nt
c1ccc2nc(N3CCCC3)c(N3CCCC3)nc2c1	-13	-3	4	1	2	nt	nt
CC1CCCCC1NC(=O)CSC1=Nc2ccccc2C2CC=NN12 (centres undefined)	nt	nt	20*	-9	-1	-3	-18
C[C@@H]1CN(c2ccc(N3CCNC[C@@H]3C)cc2C#N)C[C@H](C)O1	nt	nt	9	nt	nt	nt	nt
CC(C)N=c1scc(-c2cccs2)n1/N=C/c1ccc(O)c(O)c1O	-6	2	38*	5	9	54*	2	535nm interf DR=>122
CC(C)(C)C(=O)NC(=S)Nc1sc2c(c1C#N)CCCCC2	15	3	22*	-9	2	17	4
SMILES	NALP1 inh	Fh CTSL1 inh	HGIII-sPLA2 inh	A3G deaminase	APOBEC3A inh	hGIII sPLA2 conf	535nm interf	others
Cc1cc(NN)nc(NS(=O)(=O)c2ccccc2Cl)n1	-1	-1	0	-7	1	nt	nt
Cc1cc(NC(=O)C(C)C)ncc1NC(=O)c1ccco1	10	-2	20*	-8	-6	6	-3
CCC(C)NS(=O)(=O)c1ccc2[nH]c(=O)oc2c1 (centres undefined)	nt	nt	0	nt	nt	nt	nt
O=C(c1ccc(NC(=S)Nc2ccc(Cl)c(Cl)c2)cc1)N1CCCC1	7	4	20*	nt	nt	6	-3
COC(=O)CNC(c1ccccc1)c1cc(Br)ccc1NC(=O)CCN1CCOCC1 (centres undefined)	nt	-1	-17	0	0	nt	nt
CN1CCN(NC(=O)c2cccc(Br)c2)CC1	14	2	21*	-5	0	2	-2
CC(C)CC(O)(CC(C)C)c1cn(C(=O)N(c2ccccc2)c2ccccc2)nn1	nt	nt	-13	nt	nt	nt	nt
CC[n+]1ccc(/C=C/c2ccc(N(C)C)cc2)c2ccccc21	45*	nt	24*	nt	nt	46*	-11	535nm interf DR=>122
O=S(=O)(O)c1nc2ccccc2n1Cc1ccccc1	24	2	20*	-11	-9	1	-3
CCOc1cc(/C=C/c2cccc[n+]2C)ccc1O	6	4	17	32	81	nt	nt
Cc1cccc(N2C(=O)CCC2=O)n1	31	-2	20*	5	1	5	-5
CCOC(=O)N1CCN(S(=O)(=O)c2ccc(C(=O)NNc3nc4c(C)cccc4s3)cc2)CC1	30	0	33*	-5	-2	39*	-1	535nm interf DR=>122
CCOC(=O)[C@@]12CCC3=C1N(CCC3)C(=O)[C@H](CC(=O)NCCCOC)C2	nt	nt	19	nt	nt	nt	nt
CCn1c(S(=O)(=O)O)nc2ccccc21	8	-4	20*	-5	-4	0	-3
CCCCCCN1CCS(=O)(=O)N(Cc2ccccc2)C(C(=O)OC)C1 (centres undefined)	nt	nt	0	nt	nt	nt	nt
C#CCN1CC(COCCCC)Oc2cccc(Oc3ccc(C(C)(C)C)c(C)c3)c2S1(=O)=O (centres undefined)	nt	nt	-4	nt	nt	nt	nt
CNC(=O)CCN(Cc1ccco1)S(=O)(=O)c1ccc(OC)c(OC)c1	3	11	23*	6	1	0	-7
